Several values for one entry are separate records, joined by “and”; a condition that tells them apart may be missing. Identical values can stand only once. Inconclusive results are not listed. A call without a number means that no potency is given here. Activity calls are given as the source filed them. Unless noted, calls come from the whole dose curve; as a rule, active = well fitted curve in the direction sought with a large enough effect; inconclusive = small, poorly fitted or top-dose-only effect, or another doubt; inactive = no such curve, though single readings can be large; an effect the other way counts as inactive or inconclusive.
Legend:
[1] = biological target: Cytochrome P450 2C9 (Homo sapiens) (UniProt P11712); experiment: Cytochrome P450 family 2 subfamily C member 9 (CYP2C9) small molecule antagonists: luciferase biochemical (cell-free) qHTS assay (AID 1645842; active = well fitted curve in the direction sought with a large enough effect in the repeat runs; an effect the other way counts as inactive or inconclusive; note: series mostly up to about 57 µM; nearly all actives have a fitted effect of over 55% in size)
Chain of Cytochrome P450 2C9 (Homo sapiens) (P11712 whole entry, looked up): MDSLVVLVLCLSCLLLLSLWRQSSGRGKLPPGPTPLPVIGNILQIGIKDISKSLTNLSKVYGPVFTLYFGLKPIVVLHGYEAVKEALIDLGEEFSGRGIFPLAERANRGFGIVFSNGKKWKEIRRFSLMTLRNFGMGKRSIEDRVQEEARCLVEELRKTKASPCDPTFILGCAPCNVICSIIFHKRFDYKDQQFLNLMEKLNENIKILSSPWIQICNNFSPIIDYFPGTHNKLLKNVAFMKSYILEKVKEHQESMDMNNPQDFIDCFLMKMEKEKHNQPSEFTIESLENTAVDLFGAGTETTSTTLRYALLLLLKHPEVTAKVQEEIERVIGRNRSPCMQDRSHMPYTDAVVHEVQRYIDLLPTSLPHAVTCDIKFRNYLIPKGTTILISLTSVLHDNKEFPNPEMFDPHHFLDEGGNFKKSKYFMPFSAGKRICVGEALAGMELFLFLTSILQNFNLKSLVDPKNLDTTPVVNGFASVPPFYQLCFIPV
Procedure, shortened: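 Luminescence, after 20 min with luciferin detection reagent, reflected CYP2C9 turnover during a 1 h NADPH-driven reaction at 37C. Enzyme-substrate mix contained 0.4% bovine serum albumin and was preincubated with compound 10 min at room temperature.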

[2] = biological target: Papain (Carica papaya) (UniProt P00784); experiment: Primary qHTS assay for inhibitors of the protease papain (AID 1645873);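 note: papain turnover of Z-FR-AMC read as the AMC fluorescence gain over 10 min; series mostly up to about 50 µM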
Chain of Papain (Carica papaya) (P00784 whole entry, looked up, the tested form may be a part): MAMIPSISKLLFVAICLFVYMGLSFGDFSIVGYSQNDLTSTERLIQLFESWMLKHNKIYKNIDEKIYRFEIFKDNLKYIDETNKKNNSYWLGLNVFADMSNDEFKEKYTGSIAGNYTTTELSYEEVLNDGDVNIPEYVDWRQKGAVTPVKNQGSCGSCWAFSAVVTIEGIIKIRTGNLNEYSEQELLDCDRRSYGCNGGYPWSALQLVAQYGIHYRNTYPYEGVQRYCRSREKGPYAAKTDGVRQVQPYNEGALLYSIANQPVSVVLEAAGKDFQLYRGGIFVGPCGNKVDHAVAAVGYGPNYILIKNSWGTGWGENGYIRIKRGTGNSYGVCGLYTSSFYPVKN

[3] = Primary qHTS for inhibitors of nuclear receptor binding SET domain protein 2 (NSD2) in an RCH-ACV wild type WT cells (2C) (AID 1645877); note: nearly all actives have a fitted effect of over 70% in size; note: potency is the fitted concentration of half-maximal effect
[4] = Primary qHTS for inhibitors of nuclear receptor binding SET domain protein 2 (NSD2) in an isogenic RCH-ACV NSD2 p.E1099K mutant (9B) (AID 1645876); note: nearly all actives have a fitted effect of over 70% in size; note: potency is the fitted concentration of half-maximal effect
[5] = biological target: Rap guanine nucleotide exchange factor 3 (Homo sapiens) (UniProt O95398); experiment: Confirmatory qHTS for agonist of cAMP-regulated guanine nucleotide exchange factor 3 (EPAC1) (AID 1645881);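 note: EPAC1 catalysed release of BODIPY-GDP from Rap1B seen as fluorescence loss; nearly all actives have a fitted effect of over 75% in size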
Chain of Rap guanine nucleotide exchange factor 3 (Homo sapiens) (O95398 whole entry, looked up): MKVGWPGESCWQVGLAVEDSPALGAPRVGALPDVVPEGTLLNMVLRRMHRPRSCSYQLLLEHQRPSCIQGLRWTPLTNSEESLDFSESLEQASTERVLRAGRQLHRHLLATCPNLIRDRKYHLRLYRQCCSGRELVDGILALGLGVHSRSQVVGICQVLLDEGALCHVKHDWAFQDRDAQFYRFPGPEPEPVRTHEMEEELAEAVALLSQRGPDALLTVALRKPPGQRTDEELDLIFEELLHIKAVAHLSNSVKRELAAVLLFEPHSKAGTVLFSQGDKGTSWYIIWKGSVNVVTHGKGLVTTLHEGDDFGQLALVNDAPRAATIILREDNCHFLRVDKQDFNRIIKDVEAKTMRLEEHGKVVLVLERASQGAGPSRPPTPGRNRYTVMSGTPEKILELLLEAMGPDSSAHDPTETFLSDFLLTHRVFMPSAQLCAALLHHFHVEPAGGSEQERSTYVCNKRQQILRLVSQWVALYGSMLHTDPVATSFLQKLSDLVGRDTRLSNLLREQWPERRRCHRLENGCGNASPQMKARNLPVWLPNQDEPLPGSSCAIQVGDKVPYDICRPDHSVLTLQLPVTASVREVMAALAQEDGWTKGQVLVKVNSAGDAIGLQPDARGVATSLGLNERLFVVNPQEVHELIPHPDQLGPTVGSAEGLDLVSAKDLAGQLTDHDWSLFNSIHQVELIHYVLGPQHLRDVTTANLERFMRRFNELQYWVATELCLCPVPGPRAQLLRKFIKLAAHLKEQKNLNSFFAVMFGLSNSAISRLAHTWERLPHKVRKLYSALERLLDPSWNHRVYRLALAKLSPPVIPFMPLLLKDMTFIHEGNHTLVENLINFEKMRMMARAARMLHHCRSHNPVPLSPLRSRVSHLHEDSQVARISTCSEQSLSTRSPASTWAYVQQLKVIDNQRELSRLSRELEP

[6] = biological target: Rap guanine nucleotide exchange factor 4 (Homo sapiens) (UniProt Q8WZA2); experiment: Confirmatory qHTS for agonist of cAMP-regulated guanine nucleotide exchange factor 4 (EPAC2) (AID 1645884);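 note: nucleotide exchange releases bodipy-GDP from Rap1 and this lowers its fluorescence; nearly all actives have a fitted effect of over 65% in size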
Chain of Rap guanine nucleotide exchange factor 4 (Homo sapiens) (Q8WZA2 whole entry, looked up): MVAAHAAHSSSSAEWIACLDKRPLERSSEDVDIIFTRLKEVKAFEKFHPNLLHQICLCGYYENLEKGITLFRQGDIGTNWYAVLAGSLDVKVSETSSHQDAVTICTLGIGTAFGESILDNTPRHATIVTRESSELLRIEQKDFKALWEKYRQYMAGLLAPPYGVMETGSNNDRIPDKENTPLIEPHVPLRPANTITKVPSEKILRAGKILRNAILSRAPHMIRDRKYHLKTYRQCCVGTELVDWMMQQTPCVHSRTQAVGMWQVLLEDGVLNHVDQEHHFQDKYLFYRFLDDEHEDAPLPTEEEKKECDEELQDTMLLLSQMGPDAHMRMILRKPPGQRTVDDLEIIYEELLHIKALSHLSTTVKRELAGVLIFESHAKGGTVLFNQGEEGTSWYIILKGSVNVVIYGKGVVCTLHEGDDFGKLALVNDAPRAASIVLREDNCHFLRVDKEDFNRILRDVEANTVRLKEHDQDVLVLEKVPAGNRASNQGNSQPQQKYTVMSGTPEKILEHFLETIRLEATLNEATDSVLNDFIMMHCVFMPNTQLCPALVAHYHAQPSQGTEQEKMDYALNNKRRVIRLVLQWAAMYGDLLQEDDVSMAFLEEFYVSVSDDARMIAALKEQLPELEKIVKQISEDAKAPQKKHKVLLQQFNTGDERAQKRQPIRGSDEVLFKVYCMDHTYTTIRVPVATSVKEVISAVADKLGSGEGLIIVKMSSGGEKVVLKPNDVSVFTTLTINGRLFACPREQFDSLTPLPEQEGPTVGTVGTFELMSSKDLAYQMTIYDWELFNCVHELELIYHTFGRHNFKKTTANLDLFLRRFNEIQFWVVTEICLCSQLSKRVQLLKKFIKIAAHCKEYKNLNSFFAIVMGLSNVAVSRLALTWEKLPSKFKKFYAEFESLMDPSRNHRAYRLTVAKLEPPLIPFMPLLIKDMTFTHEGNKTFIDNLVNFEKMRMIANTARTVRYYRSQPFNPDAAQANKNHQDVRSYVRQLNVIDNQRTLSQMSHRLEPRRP

Compound | Potency [1] | Potency [2] | Potency [3] | Potency [4] | Potency [5] | Potency [6]
CN(C)CCCN1c2ccccc2CCc2ccc(Cl)cc21 | inactive | inactive | 16.8 µM (active) and 18.6 µM (active) |  |  | 
Cc1cnc(C(=O)NCCc2ccc(S(=O)(=O)NC(=O)NC3CCCCC3)cc2)cn1 |  | inactive |  |  |  | 
OCCN1CCN(CCCN2c3ccccc3Sc3ccc(C(F)(F)F)cc32)CC1 |  | inactive | 18.8 µM (active) | 18.8 µM (active) | inactive | inactive
CN(CCOc1ccc(NS(C)(=O)=O)cc1)CCc1ccc(NS(C)(=O)=O)cc1 | inactive | inactive | inactive | inactive |  | 
CNCCCC12CCC(c3ccccc31)c1ccccc12 |  | inactive | 18.8 µM (active) and 20.9 µM (active) | 21.1 µM (active) and 20.9 µM (active) |  | 
NC(=O)NO |  | inactive | inactive | inactive |  | 
O=C(c1ccc(F)cc1)C1CCN(CCn2c(=O)[nH]c3ccccc3c2=O)CC1 |  | inactive | inactive | inactive |  | 
NCCc1cnc[nH]1 |  | inactive | inactive | inactive |  | 
CN(C)c1nc(N(C)C)nc(N(C)C)n1 |  | inactive | inactive | inactive |  | 

— PubChem BioAssay (NCATS)
